# According to PubChem BioAssay (NCI):
# Compounds without any hit were thinned out: in the full panel of roughly 79,000, 15% have a hit. A number with no mark means an inactive call. The source made the active and inactive calls. Cut-off read from the data, not from the text of the source: active = growth inhibition above about 70%; inactive = the rest.
# Legend:
# [1] = NCI Yeast Anticancer Drug Screen. Data for the rad50 strain (AID 155);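 note: 0% = growth of vehicle-only cultures of the same strain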; conditions: S. cerevisiae rad50 strain growth inhibition, stronger effect = higher value
# Method in brief: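 Relative growth inhibition (compound vs vehicle) was measured in yeast with a defined repair-gene alteration.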
# [2] = NCI Yeast Anticancer Drug Screen. Data for the mec2-1 strain (AID 157); conditions: S. cerevisiae mec2-1 strain, stronger effect = higher value
# Method in brief: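 Compounds were applied to mec2-1 yeast cells. Their growth was then compared with that of vehicle-treated cultures to give growth inhibition.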
# [3] = NCI Yeast Anticancer Drug Screen. Data for the sgs1 mgt1 strain (AID 161);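 note: 0% = growth of cultures given vehicle only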; conditions: S. cerevisiae sgs1 mgt1 strain, stronger effect = higher value
# Method in brief: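 This yeast growth screen uses a strain with defined DNA-repair lesions; compound-treated growth is compared with vehicle-treated growth.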
# [4] = NCI Yeast Anticancer Drug Screen. Data for the cln2 rad14 strain (AID 165);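 note: 0% = growth equal to vehicle treated cultures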; conditions: S. cerevisiae cln2 rad14 strain, stronger effect = higher value
# Method in brief: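 Strain: cln2 rad14 yeast, altered in cell cycle control and DNA damage repair. Read-out: growth inhibition vs vehicle.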
# [5] = NCI Yeast Anticancer Drug Screen. Data for the bub3 strain (AID 167); conditions: S. cerevisiae bub3 mutant strain, stronger effect = higher value
# Method in brief: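 Screening used yeast with an engineered genetic alteration affecting cell cycle control. Compound-exposed cultures were compared with vehicle cultures, and reduced growth was taken as inhibition.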
# [6] = NCI Yeast Anticancer Drug Screen. Data for the mlh1 rad18 strain (AID 175); conditions: S. cerevisiae mlh1 rad18 strain growth inhibition, stronger effect = higher value
# Method in brief: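 A repair-deficient yeast strain is exposed to test compound, and growth is scored relative to vehicle-treated controls.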
# [7] = at 5.0 µM (retest, dose inferred, filed as 0.5)
# [8] = at 50.0 µM (retest, dose inferred, filed as 5.0)
SMILES,"growth inhibition [1, 7]","growth inhibition [1, 8]",growth inhibition ([1]; at 50.0 µM),"growth inhibition [2, 7]","growth inhibition [2, 8]",growth inhibition ([2]; at 50.0 µM),"growth inhibition [3, 7]","growth inhibition [3, 8]",growth inhibition ([3]; at 50.0 µM),"growth inhibition [4, 7]","growth inhibition [4, 8]",growth inhibition ([4]; at 50.0 µM),"growth inhibition [5, 7]","growth inhibition [5, 8]",growth inhibition ([5]; at 50.0 µM),"growth inhibition [6, 7]","growth inhibition [6, 8]",growth inhibition ([6]; at 50.0 µM)
C[C@]12CC[C@H]3[C@@H](CCC4=CC(=O)CC[C@@]43C)[C@@H]1CC[C@@H]2O[Si](O[C@H]1CC[C@H]2[C@@H]3CCC4=CC(=O)CC[C@]4(C)[C@H]3CC[C@]12C)(O[C@H]1CC[C@H]2[C@@H]3CCC4=CC(=O)CC[C@]4(C)[C@H]3CC[C@]12C)c1ccccc1,5%,59%,75.9% (active),1%,62%,89.9% (active),-1%,93% (active),97.5% (active),-6%,33%,58.6%,4%,77% (active),81.5% (active),1%,84% (active),94.8% (active)
COc1cc(C2c3cc4c(cc3[C@@H](Nc3cccc(O)c3)C3COC(=O)[C@H]23)OCO4)cc(OC)c1O (stereo not given in full),96% (active),97% (active),85% (active),96% (active),98% (active),90.7% (active),28%,97% (active),88.5% (active),33%,90% (active),88.8% (active),21%,93% (active),87.7% (active),94% (active),97% (active),87% (active)
CCOC(=O)c1ccc2c(c1)Cc1cc([N+](=O)[O-])ccc1-2,1%,65%,43.6%,-2%,37%,15.8%,7%,72% (active),51%,-97%,12%,4.15%,43%,89% (active),80.8% (active),7%,57%,58.1%
Cc1ccc(Nc2nc3c(s2)C(=O)c2ccccc2C3=O)cc1,37%,97% (active),98.2% (active),61%,98% (active),98.8% (active),34%,98% (active),98.7% (active),3%,96% (active),97.8% (active),91% (active),97% (active),98.7% (active),61%,97% (active),97.7% (active)
COc1cc(OC)c(C(=O)[O][Sn]([c]2ccccc2)([c]2ccccc2)[c]2ccccc2)cc1OC,100% (active),98% (active),98.4% (active),100% (active),100% (active),96.3% (active),99% (active),99% (active),97.3% (active),99% (active),99% (active),90.5% (active),96% (active),99% (active),96.1% (active),99% (active),100% (active),96.7% (active)
O=C(C(=O)n1ncc(Cl)c(Cl)c1=O)n1ncc(Cl)c(Cl)c1=O,5%,7%,18.6%,-5%,10%,70.9% (active),5%,8%,44.9%,-6%,-15%,13.8%,-2%,-1%,36.9%,0%,3%,65.9%
O=C1OC2(c3ccc(O)cc3Oc3cc(O)ccc32)c2c1c(-c1ccccc1)c(-c1ccccc1)c(-c1ccccc1)c2-c1ccccc1,26%,83% (active),76.7% (active),13%,52%,36.6%,14%,50%,39.9%,-10%,34%,-14.4%,-1%,59%,50.9%,6%,73% (active),62.8%
Cc1cc(C)c(Cc2ccccc2O)cc1Cc1ccccc1O,33%,47%,90.5% (active),35%,46%,91.7% (active),80% (active),97% (active),92.5% (active),65%,99% (active),90.7% (active),87% (active),98% (active),90.1% (active),34%,38%,89.7% (active)
CC1(Cc2ccccc2)CCCC(C=O)C1=O.[Cu+2] (stereo not given),1%,98% (active),66.5%,0%,97% (active),31.5%,-4%,98% (active),94.7% (active),0%,92% (active),-21.9%,-3%,96% (active),-3.85%,0%,99% (active),44.9%
CCCC(CCC)NCCOC(=O)C(CC)c1ccccc1 (stereo not given),3%,42%,88% (active),-5%,23%,15.9%,12%,63%,88.3% (active),-35%,62%,55.9%,7%,75% (active),49.6%,4%,47%,75% (active)
